This is a sample that favours compounds with a hit; in the whole collection about 2.3% have one here.
M1 ag: agonists of human M1 muscarinic receptor. CHO-K1 hM1, Fluo-8 calcium fluorescence, agonist mode; 0% DMSO, 100% acetylcholine EC100. activation, % at 3 µM. actives 0.33% (n = 360,000). P11229;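 active = activation above the run's mean compound activation plus 3 SD, cut at about 16% in these data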;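 also: peak over basal fluorescence ratio within a 140 s kinetic read after compound addition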
Target sequence (P11229 whole entry, looked up): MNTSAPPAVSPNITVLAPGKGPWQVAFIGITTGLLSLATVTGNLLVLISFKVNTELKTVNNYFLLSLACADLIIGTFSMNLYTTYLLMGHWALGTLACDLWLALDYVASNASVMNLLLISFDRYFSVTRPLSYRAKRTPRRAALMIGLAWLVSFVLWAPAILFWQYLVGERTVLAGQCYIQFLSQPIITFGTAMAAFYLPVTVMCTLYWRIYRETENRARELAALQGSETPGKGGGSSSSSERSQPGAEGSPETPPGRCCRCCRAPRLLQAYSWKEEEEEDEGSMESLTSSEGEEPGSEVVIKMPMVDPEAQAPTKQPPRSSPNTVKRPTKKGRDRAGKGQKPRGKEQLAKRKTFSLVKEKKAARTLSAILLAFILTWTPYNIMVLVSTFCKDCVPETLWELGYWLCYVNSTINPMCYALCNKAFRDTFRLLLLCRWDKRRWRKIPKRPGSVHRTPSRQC
CHO-K1 Ca ag: counter-screen for M1 agonists: effect in parental CHO-K1 cells; Fluo-8 calcium fluorescence; scaled to maximal ATP response, vehicle zero; activation, % at 3 µM; actives 0.48% (n = 360,000); in the data active = activation above about 15%;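 also: untransfected CHO-K1 host cells lacking M1 receptor as counterscreen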
CHRM1 antagonist: blocks human M1 muscarinic receptor | P11229 | CHO-K1 hM1, Fluo-8 calcium fluorescence, ACh EC80 antagonist | inhibition, % at 3 µM | actives 1.3% (n = 360,000) | AID 588852;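 active = percent inhibition above its own plate's cutoff, namely the mean of that plate's compound wells plus 3 SD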;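 also: peak over basal fluorescence ratio during 140 s after agonist addition; 0% = ACh EC80 plus DMSO and 100% = DMSO alone without agonist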
CHO-K1 Ca PAM: nonselective activator or artifact in parental CHO-K1 calcium assay; activation, % at 3 µM; ATP EC20, Fluo-8 calcium fluorescence; 0% at ATP EC20, 100% at ATP max; actives 0.02% (n = 360,000);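 active = activation above the run cutoff, the mean activation of all test compounds plus 3 SD, cut at about 40% in these data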;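 also: peak over basal fluorescence ratio in a 140 s read after ATP addition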
CHRM1 PAM: human CHRM1 positive allosteric modulation | P11229 | CHO-K1 hM1, Fluo-8 calcium fluorescence, ACh EC20; 0% = ACh EC20, 100% = maximal ACh | activation, % at 3 µM | actives 0.088% (n = 360,000) | AID 588819; in the data active = activation above about 19%, passing the limit was not always enough
CHO-K1 Ca antag: nonselective inhibitor or artifact in parental CHO-K1 cells; ATP-induced calcium, Fluo-8 fluorescence; inhibition, % at 3 µM; actives 0.6% (n = 360,000);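 active = inhibition above a per-plate cutoff, the plate's mean sample inhibition plus 3 SD, cut at about 24% in these data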;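 also: 0% = DMSO plus EC80 ATP and 100% = DMSO alone without ATP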
* hit, by the source's call; . = no result shown.

SMILES	M1 ag	CHO-K1 Ca ag	CHRM1 antagonist	CHO-K1 Ca PAM	CHRM1 PAM	CHO-K1 Ca antag
CCOC(=O)c1c(C)nc2sc(C(=O)Nc3ccc(C(C)=O)cc3)c(N)c2c1-c1ccc(OC)cc1	-2	2	38*	-3	-9	8
CCOC(=O)c1c(C(C)(C)C)oc2ccc(OCC#N)cc12	-4	0	28*	19	-17	-12
O=C(NC1(C(F)(F)F)N=C(c2ccccc2)NC1=O)c1ccccc1 (stereo not given)	-5	0	-6	-13	4	27*
C[C@H]1CN([C@@H](C)CO)C(=O)CCCn2cc(nn2)CO[C@@H]1CN(C)C(=O)OCc1ccccc1	-6	1	3	17	9	9
CCOCCCNC(=O)/C(C#N)=C/c1ccc(C)o1	-4	0	2	14	1	-17
CN(c1ccccc1)c1ccc(/C=C/[N+](=O)[O-])cc1	23*	20*	64*	2	-8	28*
Cc1ccc(C)c(NC(=S)/C(=C(\[O-])c2ccc(Cl)s2)[n+]2ccccc2)c1	-6	7	23*	17	-11	0
CCN=C1SC(C(=O)Nc2ccc(OC)cc2)CC(=O)N1CC (stereo not given)	-1	5	32*	1	-20	19
CCN=C1SC(C(=O)Nc2cc(Cl)cc(Cl)c2)CC(=O)N1CC (stereo not given)	-4	1	-10	17	6	-15
c1ccc(COc2ccc(OCCCN3CCCCC3)cc2)cc1	-5	2	50*	-7	-26	19
CCCc1cc(C(=O)Nc2ccc(CC)cc2)no1	-4	0	-3	-28	1	-6
CC[n+]1c(/C=C/N(C)c2ccccc2)n(-c2ccccc2)c2ccc(-c3nc4ccccc4s3)cc21	-6	6	98*	-2	-30	34*
CC[C@@H]1Cc2[nH][nH]c(=O)c2[C@H](c2ccc(Cl)cc2)O1	.	0	.	7	.	-9
Cn1c(-c2ccc3c(c2)OCO3)cnc1NCc1ccccc1	-7	3	10	-7	-21	-2
Nc1nc(N)c2c(ccc3c2ccn3Cc2cccc([N+](=O)[O-])c2)n1	-13	1	43*	16	-31	2
Cc1ccccc1COc1cccn2c(N(C)C(=O)CCC3CCCC3)c(C)nc12	-5	5	39*	1	-30	-7
CN(C)S(=O)(=O)c1cccc(NC(=O)CNc2cccc(S(=O)(=O)N3CCCCC3)c2)c1	-5	6	2	15	-4	-5
CC1=C([N+](=O)[O-])C(c2ccccc2Cl)NC(=O)N1C (stereo not given)	1	17*	-10	23	9	-10
O=[N+]([O-])c1ccc(NCCCNS(=O)(=O)c2ccccc2)c(Cl)c1	-8	9	1	12	-3	-3
COCCCNC(=O)Cc1coc2ccc3ccccc3c12	-6	1	-5	9	7	-10
COc1ccc(-n2c(SCC(=O)Nc3ccc(Br)cc3)nc(O)cc2=O)cc1	-2	1	-12	12	10	-6
CC(OC(=O)CC1CC2CCC1C2)C(=O)Nc1ccc(N2CCOCC2)cc1 (stereo not given)	12	5	-16	20	18	-22
Cc1cccc(NC(=O)COC(=O)c2ccc(S(=O)(=O)N3CCCCCC3)cc2)c1	-3	0	-12	-21	9	-1
CC(OC(=O)CCCN=C1NS(=O)(=O)c2ccccc21)C(=O)c1ccccc1 (stereo not given)	19*	16*	5	6	-3	-4
Cc1ccc2c(c1)NC(=O)C(CC(=O)NCCCN1CCCCC1C)O2 (stereo not given)	-14	-1	-9	14	-2	2
SMILES	M1 ag	CHO-K1 Ca ag	CHRM1 antagonist	CHO-K1 Ca PAM	CHRM1 PAM	CHO-K1 Ca antag
Cc1cccc(N2CC(O)(c3cccs3)[N+]3=C2CCCC3)c1C (stereo not given)	-5	6	37*	-1	-17	8
CCOC(=O)c1ccc(N2CC(O)=C(c3nc4ccccc4c(=O)[nH]3)C2=N)cc1	-3	1	3	-7	-2	24*
COc1ccc(NC(=O)Cc2ccsc2)cc1S(=O)(=O)N1CCOCC1	-3	1	-2	13	6	-17
O=C(Nc1nnc(-c2ccccc2Cl)o1)c1nc2ccccc2s1	74*	48*	1	0	-6	0
O=c1c2cc(NC(=S)NCCN3CCCCCC3)ccc2nc2n1CCCCC2	-9	0	13	-6	-15	-5
COc1ccccc1C(CNC(=O)c1cccc(NS(=O)(=O)c2ccc(C)c(F)c2)c1)N(C)C (stereo not given)	-8	0	85*	5	-27	3
N#Cc1ccsc1NC(=O)C1CCN(C(=O)c2ccc(Cl)cc2)CC1	-2	1	-4	-15	-1	15
CCN1C(=O)[C@@H]2Cc3c([nH]c4ccccc34)C(c3ccc(OC)cc3)N2C1=S (stereo not given in full)	-4	6	71*	9	-31	-5
O=C1c2cccc3c(O)ccc(c23)C(=O)N1c1ccc(Cl)cc1	78*	18*	45*	-20	-30	7
COc1ccccc1-[n+]1c(C)cc(/C=C2\Sc3ccccc3N2C)cc1C	36*	34*	83*	-7	-24	52*
COCCCNC(=O)[C@@H](Cc1ccccc1)NC(=O)CC[C@H]1O[C@@H](n2ccc(=O)[nH]c2=O)[C@H](O)[C@@H]1O	4	0	-44	4	19	-11
O=C(Nc1ccccc1C(=O)N1CCCC1)c1ccccc1	16*	0	16	-14	5	15
O=C(COC(=O)CCc1c[nH]c2ccccc12)NC(c1ccccc1)c1ccccc1	-6	1	10	18	8	3
Fc1ccc(CNc2ncnc3cc(Cl)ccc23)cc1	-1	16*	9	3	-13	2
CCCCn1[nH]c(-c2ccccc2)cc1=O	-3	0	-13	6	12	-2
CCOc1ccc(NS(=O)(=O)c2ccc(C(=O)N3CCCCCC3)cc2)cc1	22*	15*	6	-9	-7	-7
CCCCCCn1cc(CN2CC(N3CCN(CCO)CC3)CS2(=O)=O)nn1 (stereo not given)	.	1	.	18	.	-17
CC(C)NC(=O)c1ccc2c(c1)N(CC(=O)N1CCCC1)C(=O)C(C)(C)O2	-2	2	-15	8	9	-20
c1ccc(-c2nc(N3CCCCC3)nc3ccccc23)cc1	-5	0	6	15	-2	-3
CN(c1ccccc1C(=O)Nc1ccccc1C(=O)NCc1ccco1)S(C)(=O)=O	1	0	-3	-8	12	35*

Screening data deposited in PubChem BioAssay by The Scripps Research Institute Molecular Screening Center.
